# Prx2 Sm inh: Schistosoma Mansoni Peroxiredoxins (Prx2). Potency, µM. Schistosoma mansoni peroxiredoxin 2 (Prx2). 65,000 tested, 0.07% active. S. mansoni Prx2 activity coupled to TGR/GSH (TGR is thioredoxin glutathione reductase), NADPH fluorescence loss, qHTS
#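 qHTS, coupled TGR/Prx2 format; 15 min compound preincubation at RT; reaction started with H2O2 (2.5 mM aliquot); kinetic NADPH fluorescence decrease, ex 365/em 450 nm.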
# Anthrax LT inh: qHTS Assay for Anthrax Lethal Toxin Internalization | Cells, anthrax lethal toxin internalization, FRET ratio (460/530) | Potency, µM (top dose mostly 40 µM), inactives show at the highest dose activity change, negative = inhibition, hits mostly inhibitors | 70,000 tested, 0.67% active | AID 912, 2007; note: % is set by controls: 0 for no effect and ±100 for the full control effect; nearly all actives have a fitted effect of over 50% in size
# AmpC inh no det: Promiscuous and Specific Inhibitors of AmpC Beta-Lactamase (assay without detergent); AID 585, 2007; AmpC nitrocefin hydrolysis, absorbance 480 nm, no detergent; Potency, µM (series often up to 28.7 µM), without a hit: at the top dose activity change, negative = inhibition; P00811; 71,000 tested, 1.8% active; note: % of control where 0% means no effect
# Target sequence (P00811 whole entry, looked up): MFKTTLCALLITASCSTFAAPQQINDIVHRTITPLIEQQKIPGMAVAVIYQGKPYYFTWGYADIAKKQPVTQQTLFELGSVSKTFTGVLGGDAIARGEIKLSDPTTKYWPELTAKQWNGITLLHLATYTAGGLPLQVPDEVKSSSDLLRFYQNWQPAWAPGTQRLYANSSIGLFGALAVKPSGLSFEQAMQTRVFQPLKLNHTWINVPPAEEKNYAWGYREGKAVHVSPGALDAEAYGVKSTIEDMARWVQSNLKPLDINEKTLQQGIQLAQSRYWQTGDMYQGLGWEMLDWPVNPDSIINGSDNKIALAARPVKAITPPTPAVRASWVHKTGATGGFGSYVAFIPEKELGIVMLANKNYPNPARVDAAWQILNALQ
#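 AmpC, 20 mM phosphate pH 7.0; 15 min cpd preinc, RT; start with nitrocefin (800 uM stock); A480 kinetic read, 20 s intervals, 4 min. No-enzyme wells = negative control.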
# AmpC det inh: Promiscuous and Specific Inhibitors of AmpC Beta-Lactamase (assay with detergent). P00811. purified AmpC, nitrocefin hydrolysis with detergent. Potency, µM (doses to about 28.7 µM), for inactives: top-dose activity change, negative = inhibition. 71,000 tested, 0.09% active. AID 584, 2007; active = well fitted curve in the direction sought with a large enough effect; inconclusive = small, poorly fitted or top-dose-only effect; note: % is set by controls: 0 for no effect and ±100 for the full control effect
#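 E. coli AmpC (5.3 nM) in 20 mM phosphate pH 7.0 with 0.01% Triton X-100, preincubated 15 min RT with compound; nitrocefin (2 uL of 800 uM stock) hydrolysis followed by 480 nm absorbance every 20 s over 4 min.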
# * = called active by the depositor; ? = inconclusive; . = no result shown; ! = a repeat was not active; [ ] = dose if it differs, or a comment. An excerpt weighted towards active compounds, which were near 2.6% of everything screened. Unless noted, calls come from the whole dose curve. Potency is the fitted concentration of half-maximal effect.
SMILES,Prx2 Sm inh,Anthrax LT inh,AmpC inh no det,AmpC det inh
c1cc(CN2CCCCC2)cc(OCCCNc2nc3ccccc3s2)c1,>57,25µM*!,74%,0%
COc1ccc(N2CCN(CCCNC(=O)CC3Oc4ccc(C)cc4NC3=O)CC2)cc1 (centres undefined),>57,?,4µM*[single pt active],13%
COc1cccc(NC2SC(=O)N(c3ccccc3)C2=O)c1 (centres undefined),>57,-18%,4µM*[single pt active],8%
COC(=O)c1nc2n(n1)C(c1cccc(Cl)c1)C1=C(CC(C)(C)CC1=O)N2 (centres undefined),>57,5%,4µM*[single pt active],11%
CN(C)CCCn1cc(C2=C(c3c[nH]c4ccccc34)C(=O)NC2=O)c2ccccc21,>57,0.4µM*,36%,-3%
N#CC(C#N)=NNc1ccc(OC(F)(F)F)cc1,.,0.5µM*,.,.
CCNc1nc(C)cc(COC)c1C#N,.,0%,9%,11%
Cn1c(C(=O)N2CCN(c3ccccn3)CC2)cc2c(=O)n(C)c3ccccc3c21,>57,14%,4µM*[single pt active],14%
N#Cc1cccc(NC(=O)NCCc2c[nH]c3ccccc23)c1,>57,13µM*,4µM*[single pt active],13%
O=C(O)CCc1c2ccc(=O)c(O)c-2oc2c(O)c(O)ccc12,>57,-26%[8 µM],2.5µM*,-26%[5.75 µM]
COc1cc2ccc(=O)oc2c(O)c1OCC=C(C)C,>57,?,-3%,-1%
O=C(Nc1ccc(F)cc1F)c1cc(-c2ccco2)on1,>57,-23%,-13%,-7%
CC(C)C(NS(=O)(=O)c1ccc2c(c1)oc(=O)n2C)C(=O)N1CCN(C2CCCCC2)CC1 (centres undefined),>57,6%,17%,5%
CC(=O)c1ccc(NC(=O)c2cc(CC(C)C)on2)cc1,>57,-16%,4µM*[single pt active],11%
O=C(O)[C@@H]1[C@@H]2O[C@H]([C@@H](Br)[C@H]2Br)[C@H]1C(=O)O,>57,-12%[8 µM],6%[5.75 µM],-2%[5.75 µM]
Cn1cccc1C(=O)N1CCC2(CC1)CCN(c1ccccc1)CC2,>57,?,116%,2%
CCCNC(=O)OC[C@@H]1O[C@H](CCO/N=C(\C)CCC(=O)OC[C@@H]2O[C@H](c3ccccc3)C=C[C@@H]2Oc2ccc(OC)cc2)C=C[C@@H]1Oc1ccc(OC)cc1,.,-3%[1.6 µM],.,.
COc1ccc(Br)cc1CNC(=O)C1CCCN(S(C)(=O)=O)C1 (centres undefined),>57,10µM*,-10%,-2%
NC(=O)c1cccc(S(=O)(=O)N2CC(c3ccccc3)CC2=O)c1 (centres undefined),>57,-13%,4µM*[single pt active],14%
N#Cc1cccc(-c2nccc(NCc3cccnc3)n2)c1,>57,5%,5µM*,10µM*
CC(=O)N[C@H]1[C@@H](O[C@@H](C)C(=O)O)[C@H](O)[C@H](CO)O[C@@H]1O,>57,3%[3.58 µM],-3%[12.8 µM],-2%[12.8 µM]
Cc1cc(NC(=O)CSc2nc(-c3ccc(F)cc3)cs2)no1,>57,-2%,-13%,-3%
Cc1nc2c3ccccc3n(CC(=O)c3ccc(F)cc3)c(=O)n2n1,>57,?,4µM*[single pt active],14%
COc1cccc(Nc2ncc3nc(-c4cccs4)c(=O)n(C[C@H]4CCCO4)c3n2)c1,>57,-5%,-6%,-1%
c1ccc(-c2nc(N3CCCCCC3)c3ccccc3n2)nc1,.,?,48%,2%
SMILES,Prx2 Sm inh,Anthrax LT inh,AmpC inh no det,AmpC det inh
Oc1ccc2c3c1O[C@H]1c4[nH]c5ccccc5c4C[C@]4(O)[C@H](C2)N(CC2CC2)CC[C@@]314,>57,?,32%,-2%
CCCN1C(=O)c2cc(C(=O)Nc3ccccc3CC)ccc2C1O (centres undefined),>57,-11%,4µM*[single pt active],13%
COc1ccc2c(c1)CCc1c(C(=O)NCCc3ccc(OC)c(OC)c3)noc1-2,?,0%,78%,0%
C[N+](C)(C)/N=C\c1ccc(O)c(O)c1,>57,?,6%[5.75 µM],-3%[5.75 µM]
CC1CCN(c2nnc(N3CCC(C)CC3)c3ccccc23)CC1,>57,-5%,3.2µM*[single pt active],12%
CCOC(=O)N1CCN(c2c(NCC3CCN(Cc4cccc(C)c4)CC3)c(=O)c2=O)CC1,>57,12%,4µM*[single pt active],15%
COC(=O)c1ccc(C)c(NC(=O)C2COc3ccccc3O2)c1 (centres undefined),>57,.,10%,-2%
